Counter-ions that a name gives are not always drawn. ± gives the standard deviation of the averaged measurements. In all, about 1,700 compounds were measured (“cell number in HSV-1-infected wells relative to infected DMSO wells (H2B-RFP signal)”: median about 100, highest 2% from about 140 on). This is one part of a sample in which the highest values are shown more often than they occur.
Each molecule was assayed on A549 infected with HSV-1 (assay: cell number in HSV-1-infected wells relative to infected DMSO wells (H2B-RFP signal); higher = more surviving cells (uninfected or antiviral-protected wells give about 200%; low = toxicity)). Conditions: 10 µM; 48 h; MOI: 0.1.
Procedure: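 Selleck FDA-approved library (L1300) screened in duplicate at 10 µM on A549 H2B-mRuby cells in 384-well plates, infected with HSV-1 strain 17 YFP-ICP4 at MOI 0.1 one hour before drug addition. Imaged after 2 days at 37°C. Cell growth (H2B-RFP) and infection (ICP4-YFP) are expressed as % of DMSO-treated wells. Hits: growth >90% and infection <20% of DMSO.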

SMILES | cell number in HSV-1-infected wells [%]
O=NN(CCCl)C(=O)NC1CCCCC1 [Lomustine] | 84.7 ± 27
CC/C=C(\C(=O)N[C@@H]1C(=O)N2C(C(=O)OCOC(=O)C(C)(C)C)=C(COC(N)=O)CS[C@H]12)c1csc(N)n1 [Cefcapene Pivoxil Hydrochloride] | 149.2 ± 0.042
CO/N=C(\C(=O)N[C@@H]1C(=O)N2C(C(=O)OCOC(=O)C(C)(C)C)=C(/C=C\c3scnc3C)CS[C@H]12)c1csc(N)n1 [Cefditoren Pivoxil] | 110 ± 2.6
CO/N=C(\C(=O)N[C@@H]1C(=O)N2C(C(=O)O)=C(COC(C)=O)CS[C@H]12)c1csc(N)n1 [Cefotaxime sodium] | 103 ± 12
CCC(=O)NS(=O)(=O)c1ccc(-c2c(-c3ccccc3)noc2C)cc1 [Parecoxib] | 115 ± 8.7
CCC(=O)NS(=O)(=O)c1ccc(-c2c(-c3ccccc3)noc2C)cc1 [Parecoxib Sodium] | 89.9 ± 1
CC(=O)NO [Acetohydroxamic acid] | 127 ± 15
Cc1nc(-c2ccc(OCC(C)C)c(C#N)c2)sc1C(=O)O [Febuxostat] | 95.2 ± 11
O=C1[C@@H]2[C@H]3CC[C@H](C3)[C@@H]2C(=O)N1C[C@@H]1CCCC[C@H]1CN1CCN(c2nsc3ccccc23)CC1 [lurasidone] | 75.7 ± 27
CN1CCOC(c2ccccc2)c2ccccc2C1 (stereo unspecified) [Nefopam HCl] | 120 ± 8.1
CC1(C)C[C@@H]1C(=O)N/C(=C\CCCCSC[C@H](N)C(=O)O)C(=O)O [Cilastatin] | 99 ± 21
CN(C)C(=O)COC(=O)Cc1ccc(OC(=O)c2ccc(NC(=N)N)cc2)cc1 [Camostat Mesilate] | 124 ± 36
Cc1c(C(C)C)c(=O)n(-c2ccccc2)n1C [Propyphenazone (4-Isopropylantipyrine)] | 78.4 ± 2.3
Cc1c(NC(=O)c2cccnc2)c(=O)n(-c2ccccc2)n1C [Nifenazone] | 145 ± 5.2
O=C(O)c1cccnc1 [Nicotinic Acid] | 93.2 ± 4
CCCC(CCC)C(N)=O [Valpromide] | 91.6 ± 13
CC(=O)Oc1ccc(C(=C2CCCCC2)c2ccc(OC(C)=O)cc2)cc1 [Cyclofenil] | 122 ± 7.6
CNC(=O)c1cnn(-c2nc(N)c3ncn([C@@H]4O[C@H](CO)[C@@H](O)[C@H]4O)c3n2)c1 [Regadenoson] | 128 ± 16
Nc1ccc(/N=N/c2ccccc2)c(N)n1 [Phenazopyridine HCl] | 121 ± 23
COC(=O)C1=C(C)NC(C)=C(C(=O)OCC(C)C)C1c1ccccc1[N+](=O)[O-] (stereo unspecified) [Nisoldipine] | 92.2 ± 1.4
O=C(O)CSCC(=O)NC1CCSC1=O (stereo unspecified) [Erdosteine] | 121 ± 9.9
CC(=O)NC1CCSC1=O (stereo unspecified) [Citiolone] | 144 ± 26
OC[C@H]1O[C@@H](c2ccc(Cl)c(Cc3ccc(O[C@H]4CCOC4)cc3)c2)[C@H](O)[C@@H](O)[C@@H]1O | 110 ± 9

SMILES | cell number in HSV-1-infected wells [%]
CN[C@H]1C(=O)N[C@@H]2Cc3ccc(cc3)Oc3cc4cc(c3O[C@@H]3O[C@H](C(=O)O)[C@@H](O)[C@H](O)[C@H]3NC(=O)CCCCCCCCC(C)C)Oc3ccc(cc3Cl)[C@@H](O)[C@@H]3NC(=O)[C@H](NC(=O)[C@@H]4NC(=O)[C@@H](NC2=O)c2cc(cc(O)c2Cl)Oc2cc1ccc2O)c1ccc(O)c(c1)-c1c(O[C@H]2O[C@H](CO)[C@@H](O)[C@H](O)[C@@H]2O)cc(O)cc1[C@@H](C(=O)NCCCN(C)C)NC3=O [Dalbavancin] | 125 ± 2.5
CSCCNc1nc(SCCC(F)(F)F)nc2c1ncn2[C@@H]1O[C@H](COP(=O)(O)OP(=O)(O)C(Cl)(Cl)P(=O)(O)O)[C@@H](O)[C@H]1O [Cangrelor Tetrasodium] | 99.5 ± 2.3
CNCCCN1c2ccccc2CCc2ccccc21 [Desipramine Hydrochloride] | 163 ± 20
CN(C)CCCN1c2ccccc2CCc2ccccc21 [Imipramine HCl] | 134 ± 28
CN(C)CCCN1c2ccccc2CCc2ccc(Cl)cc21 [Clomipramine HCl] | 93 ± 22
O=C(c1ccc(F)cc1)C1CCN(CCn2c(=O)[nH]c3ccccc3c2=O)CC1 [Ketanserin] | 124.4 ± 0.22
COc1cc(NC(C)CCCN)c2ncccc2c1 (stereo unspecified) [Primaquine Diphosphate] | 118 ± 8
Cc1cccc(C)c1OCC(=O)N[C@@H](Cc1ccccc1)[C@@H](O)C[C@H](Cc1ccccc1)NC(=O)[C@H](C(C)C)N1CCCNC1=O [Lopinavir] | 85.9 ± 22
NCCNc1ccc(NCCN)c2c1C(=O)c1ccncc1C2=O [Pixantrone Maleate] | 36.1 ± 10
O=C1Nc2ccc(Cl)cc2[C@@](C#CC2CC2)(C(F)(F)F)O1 [Efavirenz] | 10.6 ± 3.5
CCOC(CN1CCN(CC(C)C(=O)c2ccccc2)CC1)c1ccccc1 (stereo unspecified) [Eprazinone 2HCl] | 108.9 ± 1
CC1=C(/C=C/C(C)=C/C=C/C(C)=C\C(=O)O)C(C)(C)CCC1 [Isotretinoin] | 98.64 ± 0.63
COc1ccc2c(c1)c(CC(=O)O)c(C)n2C(=O)c1ccc(Cl)cc1 [Indomethacin] | 119 ± 12
COc1ccc2c(c1)c(CC(=O)O)c(C)n2C(=O)c1ccc(Cl)cc1 [Indometacin Sodium] | 69.9 ± 22
COc1ccc(NC(=O)c2ccc(C(=N)N(C)C)cc2)c(C(=O)Nc2ccc(Cl)cn2)c1 [Betrixaban maleate] | 130 ± 48
COc1ccc(NC(=O)c2ccc(C(=N)N(C)C)cc2)c(C(=O)Nc2ccc(Cl)cn2)c1 [Betrixaban] | 150 ± 40
CCCOC(C(=O)OC1CCN(C)CC1)(c1ccccc1)c1ccccc1 [Propiverine hydrochloride] | 102 ± 5
COC(=O)c1ccc2c(C(=Nc3ccc(N(C)C(=O)CN4CCN(C)CC4)cc3)c3ccccc3)c(O)[nH]c2c1 [Nintedanib Ethanesulfonate Salt] | 91.8 ± 4.1
CC(C)OC(=O)CCC/C=C\C[C@@H]1[C@@H](/C=C/C(F)(F)COc2ccccc2)[C@H](O)C[C@@H]1O [Tafluprost] | 83.4 ± 27
CC#CCn1c(N2CCC[C@@H](N)C2)nc2c1c(=O)n(Cc1nc(C)c3ccccc3n1)c(=O)n2C [Linagliptin] | 95.4 ± 6.9
NC(=O)c1ccc(I)c([N+](=O)[O-])c1 [Iniparib (BSI-201)] | 66.8 ± 6.8
NC(=O)c1cc(N2CC2)c([N+](=O)[O-])cc1[N+](=O)[O-] | 74.6 ± 11
Cc1c(C(N)=O)cc([N+](=O)[O-])cc1[N+](=O)[O-] [Dinitolmide] | 145 ± 18
